697 NFkB inh = inhibitors of the PMA/ionomycin-induced NF-kB reporter in 697 B cells. inhibition, % at 4 µM. AID 435022. actives 0.33% (n = 330,000). 697 B-cell NF-kB luciferase reporter, 16 h; in the data active = inhibition above about 35%
HIF activator = HIF pathway transcriptional activation; U2OS HRE-luciferase reporter, luminescence; normalized: DMSO 0%, desferrioxamine 100%; activation, % at 7.5 µM (by protocol); AID 1910; actives 0.32% (n = 300,000);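 active = mean activation of at least 10% of the iron chelator positive control signal, with at least half of replicates also reaching 10%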
CFTR F508del cor = correctors of CFTR F508del function in bronchial epithelial cells; CFBE cells, YFP halide quenching; stimulated with forskolin plus potentiator P3; % fluorescence drop versus neutral controls; activity (quench increase), % at 7.58 µM; actives 0.36% (n = 350,000); AID 720511;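 active = mean added fluorescence quench of at least 8% versus neutral control, with both replicates also reaching 8%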;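 note: cells transiently co-express mutant CFTR-F508del with the halide-sensitive YFP; corrector assay measuring rescue of mutant channel to the surface after 24 h compound exposure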
Jurkat NFkB inh = inhibitors of the PMA/ionomycin-induced NF-kB reporter in Jurkat cells. PMA/ionomycin-induced NF-kB luciferase reporter, luminescence. inhibition, % at 4 µM. actives 0.53% (n = 330,000); in the data active = inhibition above about 50%
Starred values were filed as active, the others as inactive; nt = no result given. This is a sample that favours compounds with a hit; in the whole collection about 0.93% have one here.

SMILES	697 NFkB inh	HIF activator	CFTR F508del cor	Jurkat NFkB inh
COc1ccc(OC(=O)N(C)C[C@H]2OCc3ccccc3-c3c(n(C)c4ccccc34)C(=O)N([C@H](C)CO)C[C@@H]2C)cc1	nt	nt	-1	nt
Nc1ccc2ccc3cccc[n+]3c2c1	-21	1	15*	-5
O=C(Cc1cccnc1)N1CCCCN2[C@H](CO)[C@H](c3ccc(C#CC4(O)CCCC4)cc3)[C@H]2C1	nt	nt	0	nt
O=c1[nH]c(=O)n(-c2cccc3ccccc23)c(O)c1/C=N/N1CCCCC1c1cccnc1 (stereo not drawn)	8	0	8.0*	-1
CC(C)(C)n1cc(C(=O)c2ccccc2OCCCF)cn1	-8	-2	-2	5
O=C(CSC1c2ccccc2-c2ccccc21)N/N=C/c1ccccc1O	-7	9.9*	nt	21
CC1=CC(=C2C(=O)NC(=O)NC2=O)C=C(C(F)(F)F)N1Cc1ccccc1	-8	0	1	14
O=C(NC[C@H]1CC[C@@H]2NC[C@@H]2O1)C1CCCC1	nt	nt	-3	nt
CCOP(=O)(C#Cc1ccccc1)C(O)c1ccc(Br)cc1 (stereo not drawn)	5	0	10*	12
COC(=O)[C@@H]1[C@@H](CO)[C@@H]2Cn3c(ccc(-c4ccccc4)c3=O)[C@H]1N2C(=O)c1ccccc1F	nt	nt	0	nt
CCC1(CC)C(=O)C=CNC1=O	-9	nt	29*	0
COc1ccc(CCNC2CCCCC2)cc1	19	-1	4	21
Cc1cccc(-n2c(O)c(/C=C3/C(c4ccccc4)=Nc4ccccc43)c(=O)[nH]c2=O)c1	-93	2	12*	45
O=[N+]([O-])c1ccc(N2CCOCC2)c2c1no[n+]2[O-]	nt	nt	12*	nt
CC(C)C[C@@H]1COc2cccc(N3CCN(C)CC3)c2S(=O)(=O)N1	nt	nt	12*	nt
c1ccc(-c2cc(-c3ccccc3)[n+](-c3ccccc3)c(-c3ccccc3)c2)cc1	-77	1	1	10
C[C@H]1O[C@@H](OC2CC[C@]3(C=O)[C@H]4CC[C@]5(C)[C@@H](C6=CC(=O)OC6)CC[C@]5(O)[C@@H]4CC[C@]3(O)C2)CC2OC(C)(C)OC21 (stereo partly drawn)	nt	-5	8.6*	nt
CC12CCC3C(CCC4(O)CC(O)CCC34C=O)C1(O)CCC2C1=CC(=O)OC1 (stereo not drawn)	nt	nt	-2	nt
COC(=O)C1=Nc2ccccc2/C1=C\c1c(O)n(-c2cc(OC)ccc2OC)c(=O)[nH]c1=O	-19	548*	nt	2
CC1(C)OC(c2ccccc2)=C/C(=C/C=C2C(=O)NC(=S)NC2=O)O1	11	0	17*	4
CCN(CC)CCNCc1nc2ccccc2c(=O)n1-c1ccc(F)cc1	-11	60*	-1	1
O=C(Cc1ccncc1)N1CCCCN2[C@H](CO)[C@H](c3ccc(C#Cc4ccccc4F)cc3)[C@@H]2C1	nt	nt	3	nt
COC(=O)[C@H]1[C@H](CO)[C@H]2Cn3c(ccc(C4=CCCCC4)c3=O)[C@@H]1N2Cc1ccccn1	nt	nt	-1	nt
O=C(c1cc(Br)ccc1Cl)N1CCC2(CC1)OCCO2	15	421*	nt	-4
Cn1c(NN=O)nc2ccccc21	-2	66*	1	21
SMILES	697 NFkB inh	HIF activator	CFTR F508del cor	Jurkat NFkB inh
O=C(Cc1ccccn1)N1CCCCN2[C@@H](CO)[C@@H](c3ccc(-c4ccccc4F)cc3)[C@@H]2C1	nt	nt	0	nt
O=C(C1CC1)N1C[C@@H]2N[C@H](C1)[C@@H]2c1ccc(-c2ccncc2)cc1	nt	nt	-4	nt
FC(F)(F)c1ccc2c(c1)NP(=S)(N1CCOCC1)c1nccn1-2 (stereo not drawn)	14	69*	5	11
CCC1(CC(C)C)C(=O)NC(=S)NC1=O	nt	nt	-1	nt
CN1CCN(C(=O)CN=[N+]=[N-])CC1	nt	nt	2	nt
CN(C)C(=O)[C@H]1[C@H](CO)[C@H]2Cn3c(cccc3=O)[C@@H]1N2CC1CC1	nt	nt	1	nt
COc1ccc(-c2ccc(OC)c(OC)c2OC)cc1	nt	nt	12*	nt
COc1ccc(C#Cc2ccc([C@@H]3[C@H](CO)N4CCCCN(C(=O)Cc5ccccc5)C[C@@H]34)cc2)cc1	nt	nt	-1	nt
Cc1nc2ccccc2c(=O)n1/N=C/c1cc(Br)cc(Br)c1O	-14	181*	3	-17

Source: PubChem BioAssay (several laboratories)
